Bioassay records: PubChem BioAssay, Bradner/Qi Labs at DFCI
CBX7 AlphaScr: CBX7 chromodomain binding inhibitors, primary screen, biochemical, AlphaScreen; Chromobox protein homolog 7 (Homo sapiens), O95931; AlphaScreen His6-CBX7 / biotin-H3K27me3 peptide binding; stronger effect = lower value; normalised signal (fraction of DMSO) (test concentration not listed); 66,000 tested, 1.1% active; AID 1224903, 2016; in the data active = normalised signal below about 0.5
An asterisk follows results filed as active. The full list was thinned out, with hits kept by preference.

SMILES	CBX7 AlphaScr
COc1ccc(-c2csc(Nc3ccccc3OC)n2)cc1Br	0.81
O=C(Nc1ccc(OCc2ccccc2)cc1)C12CC3CC(C1)CC(n1cncn1)(C3)C2	1.1
CCOC(=O)c1ccc(NC(=O)COc2ccc(OC)cc2)cc1	1.3
Cc1ccc(-c2nc3cnccn3c2Nc2ccc(C(C)C)cc2)cc1	0.91
COc1ccc2c(c1)nc(C)n2Cc1ccccc1	0.97
Cc1ccccc1N1C(=O)c2ccccc2C1Nc1ccccc1Br (stereo unspecified)	0.96
COc1ccc(-c2noc(CCC(=O)NCCN(C)C)n2)cc1	0.89
COc1cccc(OC)c1C(=O)Nc1cccc(-c2nc3cc(C)ccc3o2)c1	0.9
CCN(CCCNC(=O)c1cc(-c2ccncc2)nc2ccccc12)c1ccccc1	0.31*
COCCNC(=O)C1CCC(=O)N1Cc1ccccc1Cl (stereo unspecified)	1
COc1ccc(Nc2cc(C(=O)NCCN(CC(C)C)CC(C)C)c3ccccc3n2)c(OC)c1	0.77
COc1ccc(OCc2nc(C#N)c(N3CCCC3)o2)cc1	0.86
O=C(CSc1nccn1-c1ccc(Cl)cc1)Nc1cccc(C(F)(F)F)c1	0.45*
CCN1C(=O)C(C(=O)Nc2ccc(OC)cc2)C2c3ccccc3OC13CCCCC23 (stereo unspecified)	0.93
Cc1cccc(NC(=O)CSc2nccn2-c2ccc(Cl)cc2)c1C	0.44*
c1cnc2c(SCC3CCOCO3)cccc2c1 (stereo unspecified)	1.1
COc1ccccc1NC(=O)CSc1nccn1-c1cccc(Cl)c1	0.97
O=C1CN(C(=O)c2cccc(C(F)(F)F)c2)C(c2ccccc2)c2cc(F)ccc2N1 (stereo unspecified)	0.96
